This is part of a sample that, as a whole, favours compounds with a hit. Of some 83,000 tested, about 20% had one in any assay.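 Cells were grown in 96-well plates and exposed to the test compound at a single concentration for 48 hours; results are reported as percent growth, with values below 10 considered active.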 Active and inactive are the calls of the source.
Columns and labels:
Assay in all cases: NCI-60 one-dose screen, 48 h (100 = growth as untreated, 0 = no growth, -100 = all killed)
Conditions in all cases: 10 µM unless noted
NCI-H23 lung = tested on: NCI-H23 lung
NCI-H226 lung = tested on: NCI-H226 lung
NCI-H322M lung = tested on: NCI-H322M lung
HOP-62 NSCLC = tested on: HOP-62 NSCLC
NCI-H460 lung = tested on: NCI-H460 lung
HOP-92 NSCLC = tested on: HOP-92 NSCLC
NCI-H522 lung = tested on: NCI-H522 lung
A549/ATCC NSCLC = tested on: A549/ATCC NSCLC
786-0 renal = tested on: 786-0 renal
COLO 205 colon = tested on: COLO 205 colon
DU-145 prostate = tested on: DU-145 prostate
K-562 leukemia = tested on: K-562 leukemia
MALME-3M melanoma = tested on: MALME-3M melanoma
MDA-MB-231 breast = tested on: MDA-MB-231 breast
RXF 393 renal = tested on: RXF 393 renal
SF-268 CNS = tested on: SF-268 CNS
SF-295 CNS = tested on: SF-295 CNS
SF-539 CNS = tested on: SF-539 CNS
UACC-257 melanoma = tested on: UACC-257 melanoma
M14 melanoma = tested on: M14 melanoma

Measured: growth

Cc1ccc(C(=O)Nc2ccc(CN3CCN(C)CC3)c(C(F)(F)F)c2)cc1C#Cc1cnc(N)cc1C#N
active: NCI-H23 lung -40.7% | NCI-H226 lung 9.78% | HOP-62 NSCLC -69.7% | NCI-H460 lung -80.7% | HOP-92 NSCLC -39.8% | NCI-H522 lung -72.7% | A549/ATCC NSCLC -84.7% | 786-0 renal -73.8% | COLO 205 colon -64.9% | DU-145 prostate -53.1% | K-562 leukemia -41.5% | MALME-3M melanoma -79.2% | MDA-MB-231 breast -67% | RXF 393 renal -88.6% | SF-268 CNS -14.7% | SF-295 CNS -68.1% | SF-539 CNS -94.8% | UACC-257 melanoma -23.6% | M14 melanoma -80.8%
inactive: NCI-H322M lung 12.4%

COc1ccc(Nc2ncnc3ccc(-c4cncc(NS(C)(=O)=O)c4)cc23)cc1Cl
active: HOP-92 NSCLC -7.88% | NCI-H522 lung 9.61%
inactive: NCI-H23 lung 35.4% | NCI-H226 lung 56% | NCI-H322M lung 54.6% | HOP-62 NSCLC 39.2% | NCI-H460 lung 75.9% | A549/ATCC NSCLC 64.5% | 786-0 renal 58.3% | COLO 205 colon 30.2% | DU-145 prostate 46.9% | K-562 leukemia 28.1% | MALME-3M melanoma 36.2% | MDA-MB-231 breast 21.6% | RXF 393 renal 26.8% | SF-268 CNS 24.9% | SF-295 CNS 55.8% | SF-539 CNS 18.9% | UACC-257 melanoma 37% | M14 melanoma 51.5%

Cn1cc2c(=O)nc3c(-c4nc5ccccc5[nH]4)n[nH]n3c2n1
active: NCI-H522 lung -44.5%
inactive: NCI-H23 lung 78.6% | NCI-H226 lung 96.4% | NCI-H322M lung 91.8% | HOP-62 NSCLC 73% | NCI-H460 lung 81.9% | HOP-92 NSCLC 83.6% | A549/ATCC NSCLC 79.2% | 786-0 renal 80.7% | COLO 205 colon 114% | DU-145 prostate 71.8% | K-562 leukemia 61.1% | MALME-3M melanoma 74.1% | MDA-MB-231 breast 100% | RXF 393 renal 78.1% | SF-268 CNS 74.2% | SF-295 CNS 106% | SF-539 CNS 97% | UACC-257 melanoma 72.9% | M14 melanoma 75.8%

C[N+]1=C(/C=C\C=C\c2ccccc2)C(C)(C)c2ccccc21
inactive: NCI-H23 lung 18.7% | NCI-H226 lung 63.8% | NCI-H322M lung 81.2% | HOP-62 NSCLC 52% | NCI-H460 lung 43.4% | A549/ATCC NSCLC 28% | 786-0 renal 33.6% | DU-145 prostate 48.7% | RXF 393 renal 38% | SF-268 CNS 38.5% | SF-295 CNS 72.4% | M14 melanoma 20.5%
active: HOP-92 NSCLC -7.51% | NCI-H522 lung -3.08% | COLO 205 colon -43.4% | K-562 leukemia 4.69% | MALME-3M melanoma -17.8% | MDA-MB-231 breast 9.89% | SF-539 CNS 8.59% | UACC-257 melanoma 8.91%

OCc1cc(CN2CCCCC2)c(O)c2ncccc12
inactive: NCI-H23 lung 75.8% | NCI-H226 lung 67.5% | NCI-H322M lung 25.9% | HOP-62 NSCLC 35.8% | NCI-H460 lung 20.7% | HOP-92 NSCLC 71.9% | NCI-H522 lung 80.7% | A549/ATCC NSCLC 57.8% | 786-0 renal 57.9% | COLO 205 colon 47% | DU-145 prostate 49.5% | K-562 leukemia 55.5% | MALME-3M melanoma 62.8% | MDA-MB-231 breast 49.5% | RXF 393 renal 73.8% | SF-268 CNS 48.2% | SF-295 CNS 60.6% | SF-539 CNS 54% | UACC-257 melanoma 77.8% | M14 melanoma 36.2%

COc1cc(/C=C2\CCC/C(=C\c3cc(CN4CCCC4)c(O)c(OC)c3)C2=O)cc(CN2CCCC2)c1O
inactive: NCI-H23 lung 38.4% | NCI-H226 lung 75.1% | NCI-H322M lung 44.3% | HOP-62 NSCLC 102% | HOP-92 NSCLC 10.5% | NCI-H522 lung 46.1% | A549/ATCC NSCLC 43.7% | K-562 leukemia 11.1% | MALME-3M melanoma 81.6% | MDA-MB-231 breast 12.5% | RXF 393 renal 10.6% | SF-268 CNS 35.3% | SF-295 CNS 62.5% | SF-539 CNS 23% | UACC-257 melanoma 86.6% | M14 melanoma 19.6%
active: NCI-H460 lung 6.28% | 786-0 renal -4.39% | COLO 205 colon -45.7% | DU-145 prostate 2.36%

O=C(N=Nc1c(O)[nH]c2ccccc12)Nc1ccccc1Cl
inactive: NCI-H23 lung 80.1% | NCI-H226 lung 87.1% | NCI-H322M lung 73.5% | HOP-62 NSCLC 104% | NCI-H460 lung 92.1% | HOP-92 NSCLC 90.3% | NCI-H522 lung 78.6% | A549/ATCC NSCLC 107% | 786-0 renal 96.9% | COLO 205 colon 105% | DU-145 prostate 98.8% | K-562 leukemia 88.1% | MALME-3M melanoma 96.9% | MDA-MB-231 breast 85.1% | RXF 393 renal 101% | SF-268 CNS 96.8% | SF-295 CNS 94.1% | SF-539 CNS 95.7% | UACC-257 melanoma 92% | M14 melanoma 94.7%

COc1ccc(/C=C/C(=O)c2cc3c(N)c(C(=O)Nc4ccccc4Cl)sc3nc2C)cc1
active: HOP-92 NSCLC 9.45% | 786-0 renal -20.4% | RXF 393 renal -3.54%
inactive: NCI-H23 lung 52.3% | NCI-H226 lung 27.4% | NCI-H322M lung 62.3% | HOP-62 NSCLC 45.3% | NCI-H460 lung 32.6% | NCI-H522 lung 15.4% | A549/ATCC NSCLC 33.8% | COLO 205 colon 69.8% | DU-145 prostate 46.3% | K-562 leukemia 38.9% | MALME-3M melanoma 21% | MDA-MB-231 breast 33.8% | SF-268 CNS 53.3% | SF-295 CNS 48.5% | SF-539 CNS 36.2% | UACC-257 melanoma 63.8% | M14 melanoma 12.1%
